# Compounds with a hit are over-represented: about 19% of the library has one in this group of screens.
# DT40 TDP1 CPT: DT40-hTDP1 cell growth loss with CPT; chicken DT40 Tdp1-/-;hTDP1 cells + 20 nM CPT, ATP luminescence, 48 h; Potency, µM (doses to about 46.2 µM), hits mostly inhibitors; 12% of 420,000 active; note: nearly all actives have a fitted effect of over 55% in size
#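 Cell growth measured by CellTiter-Glo luminescence after a minimum 48 h, 37 C compound exposure with 20 nM CPT in Tdp1-knockout DT40 cells stably expressing hTDP1, seeded 400/well; qHTS titration format.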
# TDP1 block: blocks human tyrosyl-DNA phosphodiesterase 1; recombinant TDP1, AlphaScreen DNA substrate cleavage; Potency, µM (series often up to 130 µM), hits mostly inhibitors; 0.28% of 350,000 active; note: nearly all actives have a fitted effect of over 40% in size
# Target sequence (Q9NUW8 whole entry, looked up): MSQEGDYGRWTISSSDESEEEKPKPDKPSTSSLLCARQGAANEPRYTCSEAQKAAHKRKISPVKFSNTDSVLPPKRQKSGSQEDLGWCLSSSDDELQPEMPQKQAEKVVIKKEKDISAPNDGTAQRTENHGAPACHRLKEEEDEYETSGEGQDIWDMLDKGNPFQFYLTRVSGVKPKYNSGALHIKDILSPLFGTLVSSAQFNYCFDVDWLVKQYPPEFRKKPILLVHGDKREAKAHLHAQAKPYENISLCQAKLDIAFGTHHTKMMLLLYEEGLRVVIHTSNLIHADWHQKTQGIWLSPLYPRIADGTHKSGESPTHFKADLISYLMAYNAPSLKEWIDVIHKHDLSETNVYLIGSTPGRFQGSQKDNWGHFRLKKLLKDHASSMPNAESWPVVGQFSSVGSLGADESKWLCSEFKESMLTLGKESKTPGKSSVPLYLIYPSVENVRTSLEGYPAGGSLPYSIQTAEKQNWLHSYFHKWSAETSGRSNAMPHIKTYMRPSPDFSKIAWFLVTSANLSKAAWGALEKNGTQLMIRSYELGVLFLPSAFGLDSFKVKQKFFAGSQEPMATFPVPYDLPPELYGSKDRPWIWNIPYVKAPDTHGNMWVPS
#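 Here, a 5' biotin and 3' phosphotyrosine-FITC DNA oligonucleotide reports Tdp1 activity: intact substrate bridges AlphaScreen beads, while cleavage leaves a 3' phosphate and drops signal. All incubations at room temperature.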
# IL1B secr inh: inflammasome signaling inhibition, IL-1 beta readout; activity change, % at 57.5 µM; THP-1 LPS/ATP IL-1B secretion, AlphaLISA, 16 h; active compounds read low; 4.7% of 360,000 active; in the data active = activity change below about -50%; inconclusive = mostly about -30% to -49%
#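 Secreted IL-1B measured by AlphaLISA bead assay after 16 h compound exposure of THP-1 cells; compounds (final up to 57.5 uM) added 1 h before LPS (250 ng/mL) and ATP (1.25 mM) stimulation; lower signal means less secretion.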
# DT40 TDP1 no CPT: qHTS for Inhibitors of human tyrosyl-DNA phosphodiesterase 1 (TDP1): qHTS in cells in absence of CPT; 15% of 420,000 active; Potency, µM (doses to about 46.2 µM), usual class: inhibitors; DT40 Tdp1-/- hTDP1 cells, no CPT, ATP luminescence, 48 h; note: nearly all actives have a fitted effect of over 55% in size
#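 Readout: luminescence from CellTiter-Glo after 30 min in the dark at RT. Cells: DT40 Tdp1-/- with stable hTDP1, 400/well. Exposure: compounds alone, ≥48 hr, 37 °C.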
# Giardia killer: kills Giardia lamblia; Giardia lamblia trophozoite viability; activity change, % at 7.66 µM, hits read low; 0.15% of 340,000 active; in the data active = activity change below about -80%; inconclusive = between about -30% and that limit;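 note: parasites exposed to compound for two days anaerobically before the ATP read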
#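 Anaerobic 48 hrs incubation at 37 deg C of 100 trophozoites/well with test compounds; ATPLite 1-Step luminescence, 15-30 min RT, reports cellular ATP as viability.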
# ELG1 repair inh: blocks ELG1-dependent DNA repair in HEK293T cells. Potency, µM (titrated, usually from 46.1 µM), most hits filed as inhibitors. HEK293T ELG1-luciferase reporter, luminescence, 16 h; DNA damage induced by 5-fluorouridine. AID 504467. 2.3% of 330,000 active; note: nearly all actives have a fitted effect of over 55% in size
#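 DMSO vehicle served as the neutral condition. Each well held 2,000 cells given 5-fluorouridine plus compound; after 16 hr at 37 °C/5% CO2, ONE-Glo was added and luciferase measured 30 min later.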
# Numbers stand for hits; 0 = inactive; ? = inconclusive; - = not tested or not shown; [ ] = another dose, or the depositor's remark. Unless noted, calls come from the whole dose curve; as a rule, active = well fitted curve in the direction sought with a large enough effect; inconclusive = small, poorly fitted or top-dose-only effect, or another doubt; inactive = no such curve, though single readings can be large; an effect the other way counts as inactive or inconclusive.
SMILES,DT40 TDP1 CPT,TDP1 block,IL1B secr inh,DT40 TDP1 no CPT,Giardia killer,ELG1 repair inh
CCCCN1C(=O)/C(=C/C=C/c2ccco2)C(=O)NC1=S,0,-,0,0,0,0
O=[N+]([O-])c1ccc([As](=O)(O)O)cc1,0,-,-,0,-,-
O=[N+]([O-])NC1=NCCN1Cc1ccc(Cl)nc1,-,0,0,2.59µM,0,0
S=c1[nH]nc(Cn2c(-c3ccccn3)nc3ccccc32)n1-c1ccc2c(c1)OCCO2,0,-,0,0,0,?
COc1ccc2c(C)c(CCC(=O)N3C[C@H]4C[C@@H](C3)c3cccc(=O)n3C4)c(=O)oc2c1,0,-,0,0,0,0
COc1ccc(-c2cc3nc(C)c(CCC(=O)N4CCN(c5cc(C)ccc5C)CC4)c(C)n3n2)c(OC)c1,8.2µM,0,-,9.2µM,-,-
Cc1ccc([C@H]2C[C@@H](O)[C@H](n3cc(COC(=O)c4ccccc4)nn3)CN2C(=O)C2CCCCC2)cc1,0,-,0,?,-,-
CCOC(=O)C1(CCOc2ccccc2)CCN(Cc2ccc(C)s2)CC1,?,0,-96.3,7.31µM,0,?
Cc1ccccc1-c1ccc2c(c1)C1c3c(-c4ccccc4)nnn3-c3ccccc3C(=O)N1CC2 (stereo not given),21µM,-,0,29µM,-,-
COc1ccc(NC(=O)c2cccn(Cc3ccc(Cl)cc3)c2=O)c(OC)c1,?,0,-,0,-,-
O=C(O)[C@@H]1CSC(c2cccnc2)N1 (stereo not given in full),0[9.04 µM],0,-,0[9.04 µM],-,-
CC(C)C1C(=O)N2CCC[C@H]2[C@]2(O)O[C@](NC(=O)[C@@H]3C=C4c5cccc6[nH]cc(c56)C[C@H]4N(C)C3)(C(C)C)C(=O)N12 (stereo not given in full),?,0,-,?,-,-
CCN(CC)C(=O)c1ccc(NC(=O)Nc2ccccc2F)cc1,4.61µM,0,0,9.2µM,?,?
N#Cc1cc(NC(=O)c2ccc(Cl)cc2)ccc1Sc1ccccc1,21µM,-,-61,16µM,-,-
O=c1c2ccccc2nc(-c2ccco2)n1-c1ccc(Br)cc1,11.6µM,-,0,16.4µM,0,0
CN1CCC[C@@H]1c1cccnc1,0,0,-,0,-,-
O=C1NC(=O)C(=Cc2ccccc2[N+](=O)[O-])C(=O)N1,14.6µM,-,0,16.4µM,0,-
COC(=O)NC(=C(Cl)Cl)P(=O)(c1ccccc1)c1ccccc1,0,-,0,0,?,0
CN(C)[C@@H]1C(=O)C(C(N)=O)=C(O)[C@@]2(O)C(=O)C3=C(O)c4c(O)ccc(Cl)c4[C@@](C)(O)C3C[C@@H]12 (stereo not given in full),?,0,0,23µM,0,0
Ic1ccccc1CNC1C2CCN(CC2)C1C(c1ccccc1)c1ccccc1 (stereo not given),-,0,-,-,-,-
COc1cc2[nH]c(=O)n(CCCCCC(=O)N3CCN(c4cccc(C(F)(F)F)c4)CC3)c(=O)c2cc1OC,?,0,-,6.51µM,-,-
COC(=O)C1=C(c2ccc(OC)c(OC)c2)C[C@@H]2CC[C@H]1N2C(=O)NCCOc1ccc(OC)cc1,0,0,0,0,0,0
COc1ccc(CN2Cc3cnnn3-c3ccccc3C2c2ccccc2)cc1 (stereo not given),16.4µM,-,0,16.4µM,0,-
C=CC[C@@H](CC(=O)N(CCO)Cc1ccccc1)C(=O)NC[C@H](OC(=O)[C@@H](CC=C)CC(=O)OC(C)(C)C)c1ccccc1,21µM,0,?,0,0,21µM
Cn1cc(C(=O)C(=O)N[C@H]2CN3CCC2CC3)c2ccccc21,0,0,-,?,-,-
CC(=O)c1cccc(NC(=O)c2cc3c(s2)-c2c(C)cccc2OC3)c1,?,0,-,16µM,-,-
